Compound activity from PubChem.
In the library only some 28% were active in any assay of this set; here they are far more common.
CYP2C9 act – CYP2C9 (human) activation; activation factor at 5 µM; P11712; AID 1024; recombinant CYP2C9, luciferin-H conversion, luminescence; active compounds read high; factor 1 = untreated enzyme, 0 = blocked; 96,000 compounds, 1.4% hits;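 active = activation factor of 2 or more for CYP2C9 at a 5 µM dose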;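 also: 0 = sulfaphenazole-blocked wells and 1 = vehicle-only wells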
CYP2C19 act – cytochrome P450 2C19 (human) activation; P33261; recombinant CYP2C19, luciferin-H EGE luminescence; active compounds read high; 0 = fully inhibited enzyme, 1 = untreated enzyme; 96,000 tested, under 10 active; activation factor at 5 µM;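 active = activation factor of at least 2 at 5 µM in the primary screen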;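 also: 0 = wells with 2.5 mM tranylcypromine and 1 = vehicle-only wells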
CYP2C9 inh – inhibitors of human CYP2C9; P11712; CYP2C9 Supersomes, luciferin-H conversion, luminescence; inhibition, % at 5 µM; 96,000 compounds, 20% hits;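 active = blocking of liver enzyme CYP2C9 beyond about 50% at 5 µM, limit read from the data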
PLK1 PBD inh – Plk1 (human) PBD binding inhibition | 97,000 compounds, 0.13% hits | Plk1 PBD phosphopeptide binding, fluorescence polarization | inhibition, %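 (tested at about 20 µM)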 | P53350 | AID 693; in the data active = inhibition above about 34%, passing the limit was not always enough
Target sequence (P53350 whole entry, looked up): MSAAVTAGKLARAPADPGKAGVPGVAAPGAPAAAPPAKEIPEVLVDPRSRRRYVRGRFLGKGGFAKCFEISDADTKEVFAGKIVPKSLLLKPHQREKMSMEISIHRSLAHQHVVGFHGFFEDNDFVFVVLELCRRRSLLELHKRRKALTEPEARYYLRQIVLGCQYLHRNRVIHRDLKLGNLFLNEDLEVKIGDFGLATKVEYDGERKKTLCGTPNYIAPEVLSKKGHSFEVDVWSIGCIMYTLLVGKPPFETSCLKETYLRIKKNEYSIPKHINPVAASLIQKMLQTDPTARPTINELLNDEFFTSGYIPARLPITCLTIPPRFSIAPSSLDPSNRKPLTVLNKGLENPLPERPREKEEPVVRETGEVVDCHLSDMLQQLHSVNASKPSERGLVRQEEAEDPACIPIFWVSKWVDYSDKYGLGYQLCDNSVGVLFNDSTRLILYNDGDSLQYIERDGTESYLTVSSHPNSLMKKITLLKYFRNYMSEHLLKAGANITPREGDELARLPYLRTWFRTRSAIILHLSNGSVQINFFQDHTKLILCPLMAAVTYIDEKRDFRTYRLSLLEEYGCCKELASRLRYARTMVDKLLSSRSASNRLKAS
CYP2C19 inh – blocks human cytochrome P450 2C19; P33261; CYP2C19 Supersomes, luciferin-H EGE luminescence, 30 min; inhibition, % at 5 µM; 96,000 compounds, 21% hits;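 active = CYP2C19 inhibition above a set limit at 5 µM in the primary screen, cut at about 50% in these data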;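 also: plate controls were negative control wells for no effect and 2.5 mM tranylcypromine positive control for full effect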
PLK1 kinase inh – inhibitors of human PLK1 kinase; P53350; recombinant PLK1 kinase, TR-FRET peptide phosphorylation; inhibition, % at 10 µM; 97,000 compounds, 0.53% hits; AID 619;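 active = inhibition of 50% or more in the single-concentration screen; inactive = inhibition below 50%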;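 also: 0% = DMSO max control and 100% = H-89 dihydrochloride min control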
Starred values were filed as active, the others as inactive; · = not tested or not shown.

SMILES | CYP2C9 act | CYP2C19 act | CYP2C9 inh | PLK1 PBD inh | CYP2C19 inh | PLK1 kinase inh
CCOC(=O)C1=C(C)NC(=O)NC1C (stereo not given) | 1.1 | 1.1 | -5.2 | -6.0 | -5.1 | 5.7
CCCc1cc(C(=O)N/N=C/c2ccc(C)o2)c2ccccc2n1 | 0.4 | 0.8 | 64.1* | 2.0 | 18.5 | -4.7
c1ccc(-c2ccc(C3=Nn4c(Cn5nnc6ccccc65)nnc4SC3)cc2)cc1 | 0.8 | 1 | 15.6 | 7.8 | -3.4 | -13.5
CCOC(=O)N1CCN(C(=O)CSc2ncccn2)CC1 | 0.8 | 0.8 | 20.4 | 19.5 | 23.9 | -12.3
O=C(Nc1ccccc1Cl)ON=C1c2ccccc2-c2ccccc21 | 0.2 | 0.7 | 77.8* | -1.1 | 29.5 | 8.8
CCOC(=O)N1CCN(C(=O)CN2C(=O)COc3ccc(C(C)(C)C)cc32)CC1 | 1 | 1.1 | 4.8 | -5.8 | -5.2 | 4.1
CCOc1ccccc1CNC(=O)c1cc2oc3ccccc3c2n1CC | 1.1 | 0.3 | -10.9 | -15.6 | 65.5* | 14.4
Cc1nc(CSc2nnc3scc(-c4ccc(Cl)cc4)n23)cs1 | 0.7 | 0.4 | 30.9 | -11.7 | 60.5* | -16.3
Cc1c(CN(C)C)c2c(n1Cc1ccccc1)C(=O)c1ccccc1-2 | 1 | 1 | -4.8 | -8.1 | -0.8 | -8.9
COc1cccc(NC(=O)CSc2nc3n[nH]c(C)c3c(=N)n2-c2cccc(OC)c2)c1 | 0.2 | 0.1 | 79.5* | -23.4 | 88.0* | -2.9
Nc1nc(SCc2ccc(Cl)cc2Cl)n[nH]1 | 0.8 | 0.3 | 20.0 | 6.8 | 73.1* | -12.3
CCOc1ccc(Nc2nc(NCCN3CCOCC3)nc(OC)n2)cc1 | 0.9 | 1 | 7.3 | -2.6 | 0.3 | -48.0
Cc1nn(Cc2ccccc2Cl)c(C)c1NC(=O)NC12CC3CC(CC(C3)C1)C2 | 0.7 | 0.9 | 26.6 | -15.8 | 14.8 | -10.6
CC(C)c1ccc(N2C(=O)CC(Sc3nc4ccccc4o3)C2=O)cc1 (stereo not given) | 0.5 | 0.9 | 49.8 | -17.8 | 5.7 | -6.8
Cc1onc(-c2ccccc2Cl)c1C(=O)Nc1ccc(S(=O)(=O)NCC2CCCO2)cc1 (stereo not given) | 0.3 | 0.7 | 67.0* | -12.2 | 29.2 | -8.5
COc1ccc2nc(SCC(=O)Nc3c(C)cccc3C)[nH]c2c1 | 0.2 | 0.5 | 83.7* | -5.0 | 51.8* | -6.9
O=C(c1scc2c1CCCC2)N1CCCCC1 | 1.2 | 0.9 | -23.4 | 11.2 | 7.8 | -14.1
CN(C)S(=O)(=O)N(CC(=O)Nc1cccc(F)c1)c1ccccc1 | 0.4 | 0.6 | 56.6* | 19.3 | 42.7 | -0.8
O=[N+]([O-])c1cc2c(cc1/C=N\NS(=O)(=O)c1ccccc1)OCO2 | 0.2 | 0.5 | 81.8* | -33.7 | 46.4 | -3.2
CN(C)S(=O)(=O)c1ccc(N2CCCC2)c(C(=O)NC(c2ccccc2)c2ccccc2)c1 | 0.5 | 1.1 | 54.4* | 12.1 | -6.6 | -4.4
CCn1c(N2CCC(Cc3ccccc3)CC2)nc2c1c(=O)[nH]c(=O)n2C | 0.5 | 0.2 | 53.7* | -17.7 | 77.4* | -3.6
Cc1ccc(CNc2ccc3c(c2)OCO3)cc1 | 0.9 | 0.8 | 9.6 | -50.3 | 22.3 | -6.5
CCC(C)[C@H](NC(=O)NCc1cccc(OC)c1)C(=O)O (stereo not given in full) | 1 | 1 | 2.9 | -6.7 | 2.6 | -5.4
CCN(CC)N=Nc1[nH]nc2nc(C)cc(C)c12 | 0.9 | 1 | 6.1 | -27.7 | -3.1 | -10.7
CCCCc1oc2c(c(=O)c1C)C(=O)CC(c1ccccc1)C2 (stereo not given) | 0.2 | 0 | 78.0* | -18.4 | 100.3* | -3.6
SMILES | CYP2C9 act | CYP2C19 act | CYP2C9 inh | PLK1 PBD inh | CYP2C19 inh | PLK1 kinase inh
C=CCn1c(-c2ccc(Cl)cc2)c[nH]c1=S | 0.6 | 0.3 | 42.3 | -21.7 | 66.4* | -9.3
CCSc1nc(N2CCOCC2)c2c(c1C#N)CCCC2 | 0.1 | 0.3 | 90.8* | -15.1 | 69.8* | -10.6
COc1ccc(OC(C)C(=O)N2CCc3ccccc3C2)cc1 (stereo not given) | 0.8 | 0.5 | 23.1 | 22.3 | 52.1* | -10.0
CC(CC(=O)Nc1ccc(Cl)c([N+](=O)[O-])c1)c1ccccc1 (stereo not given) | 0.3 | 0.2 | 73.5* | 33.9 | 75.9* | 5.7
Cc1ccc(C2CC(c3cccs3)n3nc(N)nc3N2)cc1 (stereo not given) | 0.8 | 0.5 | 21.2 | 17.5 | 50.8* | -9.2
OC(c1ccccc1)C1CN(Cc2ccccc2)CCC1(O)c1ccccc1 (stereo not given) | 0.9 | 0.3 | 14.7 | 12.3 | 67.2* | -8.1
CCC1CCCCN1Cc1cc(OC)c(O)c([N+](=O)[O-])c1 (stereo not given) | 1.1 | 1.1 | -6.7 | -31.0 | -9.5 | -2.1
